Screen size: about 39,000 compounds; about 1,500 (3.8%) were called active. Shown is part of a subset that was picked to be rich in actives.
Each compound was assayed on HSkMC (human skeletal muscle cells) (assay: cytotoxicity call (relative viability < 0.9)). Conditions: 10 µM.

| SMILES | cytotoxicity call |
| --- | --- |
| C[C@H]1CN([C@@H](C)CO)C(=O)c2cccc(NC(=O)Nc3ccc(C(F)(F)F)cc3)c2O[C@@H]1CN(C)S(=O)(=O)c1ccc(F)cc1 | inactive |
| C[C@@H]1CN([C@@H](C)CO)C(=O)c2cccc(NS(=O)(=O)c3ccc(Cl)cc3)c2O[C@@H]1CN(C)C(=O)Nc1ccc(C(F)(F)F)cc1 | active |
| OCc1cccc(CO)n1 | inactive |
| CCOC(=O)c1cn2cn[nH]c2nc1=O | inactive |
| Cc1noc(C)c1NC(=O)N(C)C[C@@H]1OCCCC[C@@H](C)Oc2ccc(NS(=O)(=O)c3ccc(Cl)cc3)cc2C(=O)N([C@H](C)CO)C[C@@H]1C | inactive |
| C[C@@H]1CCCCO[C@@H](CN(C)C(=O)Nc2cccc3ccccc23)[C@@H](C)CN([C@@H](C)CO)C(=O)c2cc(NS(=O)(=O)c3ccc(Cl)cc3)ccc2O1 | inactive |
| Cc1noc(C)c1S(=O)(=O)N(C)C[C@@H]1Oc2ccc(NC(=O)Cc3cn(C)c4ccccc34)cc2CC(=O)N([C@@H](C)CO)C[C@@H]1C | active |
| C[C@H](CO)N1C[C@H](C)[C@H](CN(C)C(=O)C2CCCCC2)OCCCC[C@H](C)Oc2ccc(NS(=O)(=O)c3ccc(Cl)cc3)cc2C1=O | inactive |
| Cc1ccc(S(=O)(=O)Nc2ccc3c(c2)CC(=O)N([C@@H](C)CO)C[C@H](C)[C@H](CN(C)Cc2ccc(C(F)(F)F)cc2)O3)cc1 | active |
| COc1ccc(NC(=O)Nc2ccc3c(c2)CC(=O)N([C@@H](C)CO)C[C@H](C)[C@H](CN(C)Cc2ccc(Cl)c(Cl)c2)O3)cc1 | active |
| C[C@H](CO)N1C[C@H](C)[C@H](CN(C)Cc2ccc(Cl)c(Cl)c2)OCCCC[C@H](C)Oc2ccc(NS(=O)(=O)c3ccc(F)cc3)cc2C1=O | active |
| C[C@H](CO)N1C[C@H](C)[C@@H](CN(C)C(=O)Nc2cccc3ccccc23)Oc2ccc(NC(=O)Nc3ccc4c(c3)OCO4)cc2C1=O | inactive |
| COc1ccc(NC(=O)N(C)C[C@@H]2Oc3ccc(NC(=O)Nc4ccc(C(F)(F)F)cc4)cc3CC(=O)N([C@@H](C)CO)C[C@@H]2C)cc1 | inactive |
| CN1C(=O)c2cc(NC(=O)C3CCCC3)ccc2OC[C@H]2O[C@@H](CC(=O)NCCc3ccncc3)CC[C@@H]21 | inactive |
| Cc1noc(C)c1S(=O)(=O)Nc1ccc2c(c1)C(=O)N([C@@H](C)CO)C[C@@H](C)[C@@H](CN(C)C(=O)Nc1cccc3ccccc13)OCCCC[C@H](C)O2 | inactive |
| C[C@@H]1CN([C@H](C)CO)C(=O)CCCn2nncc2CO[C@@H]1CN(C)Cc1ccc(C(=O)Nc2ccccc2N)cc1 | inactive |
| C[C@@H]1CN([C@H](C)CO)C(=O)c2c(c3ccccc3n2C)-c2ccccc2CO[C@H]1CN(C)Cc1ccc2c(c1)OCO2 | inactive |
| C[C@H](CO)N1C[C@H](C)[C@@H](CN(C)S(=O)(=O)c2ccc3ccccc3c2)OCc2cn(nn2)CCCC1=O | inactive |
| C[C@@H]1CCCCO[C@@H](CN(C)C(=O)c2ccccc2)[C@@H](C)CN([C@H](C)CO)C(=O)c2cc(NC(=O)Nc3ccc(C(F)(F)F)cc3)ccc2O1 | inactive |
| C[C@H]1CN([C@@H](C)CO)C(=O)Cc2cc(NS(=O)(=O)c3ccccc3)ccc2O[C@@H]1CN(C)Cc1ccc(-c2ccccc2)cc1 | active |
| CN(C)CC(=O)N[C@@H]1CC[C@@H](CC(=O)NCCN2CCCCC2)O[C@H]1CO | inactive |
| CNC(=O)C[C@@H]1CC[C@H]2[C@@H](COC[C@@H](O)CN2C(=O)c2ccc3c(c2)OCO3)O1 | inactive |
| C[C@@H]1CN([C@@H](C)CO)C(=O)c2cc(NC(=O)Nc3ccc(C(F)(F)F)cc3)ccc2O[C@@H](C)CCCCO[C@@H]1CN(C)CC1CCCCC1 | inactive |

| SMILES | cytotoxicity call |
| --- | --- |
| Nc1nc(Cl)nc2c1ncn2[C@H]1C[C@H](O)[C@@H](CO)O1 | active |
| C[C@H]1CN([C@@H](C)CO)S(=O)(=O)c2ccc(C#CC3CCCC3)cc2O[C@H]1CN(C)C(=O)Cc1ccncc1 | inactive |
| COc1ccc(NC(=O)N(C)C[C@@H]2Oc3c(NC(=O)C4CCOCC4)cccc3C(=O)N([C@@H](C)CO)C[C@@H]2C)cc1 | inactive |
| COc1ccc(NC(=O)N(C)C[C@@H]2Oc3ccc(NS(=O)(=O)c4c(C)noc4C)cc3CC(=O)N([C@H](C)CO)C[C@H]2C)cc1 | inactive |
| C[C@@H]1CN([C@@H](C)CO)C(=O)c2cc(NS(C)(=O)=O)ccc2O[C@@H]1CN(C)Cc1ccc(C(F)(F)F)cc1 | inactive |
| C[C@@H]1CN([C@@H](C)CO)C(=O)Cc2cc(NC(=O)Nc3ccccc3)ccc2O[C@H]1CN(C)Cc1ccc(-c2ccccc2)cc1 | inactive |
| COc1ccc(C(=O)O)c(O)c1OC | inactive |
| C[C@@H]1CN([C@@H](C)CO)C(=O)c2cc(NS(=O)(=O)c3ccc(F)cc3)ccc2O[C@@H](C)CCCCO[C@@H]1CN(C)S(=O)(=O)c1cn(C)cn1 | inactive |
| O=C(C[C@@H]1CC=CC[C@@H](NC(=O)OCC2c3ccccc3-c3ccccc32)C(=O)OC[C@H](Cc2ccccc2)NC1=O)N[C@H](CO)Cc1ccccc1 | inactive |
| C[C@@H]1CN([C@H](C)CO)C(=O)Cc2cc(NS(C)(=O)=O)ccc2O[C@H]1CN(C)S(=O)(=O)c1ccc(F)cc1 | inactive |
| C[C@@H]1CN([C@H](C)CO)C(=O)c2cc(NS(=O)(=O)c3cn(C)cn3)ccc2O[C@@H]1CN(C)C(=O)Nc1ccc2c(c1)OCO2 | inactive |
| CCN1C(=O)[C@H]2[C@H](O)CS[C@H]2C1=O | inactive |
| C[C@@H]1CN([C@@H](C)CO)S(=O)(=O)c2ccc(C#Cc3ccc(F)cc3)cc2O[C@@H]1CN(C)S(C)(=O)=O | inactive |
| CO[C@@H]1CN(C)C(=O)c2cc(NC(=O)c3ccccc3)ccc2OC[C@H](C)N(C(=O)CN(C)C)C[C@@H]1C | inactive |
| CCC1C=C2C(=O)OC(=O)C2CC2=C(C(=O)OC2=O)C(OC(C)=O)C1CC (centres undefined) | inactive |
| C[C@@H]1CN([C@H](C)CO)S(=O)(=O)c2ccc(C#Cc3ccncc3)cc2O[C@@H]1CN(C)C(=O)C1CCC1 | inactive |
| C[C@@H](NC(=O)N(C)C[C@H]1OCc2ccccc2-c2c(n(C)c3ccccc23)C(=O)N([C@@H](C)CO)C[C@@H]1C)c1ccccc1 | inactive |
| CC(C)(C)[S@@](=O)N1Cc2cc(C(=O)NCc3ccccc3F)nc(-c3cccc(-c4cccnc4)c3)c2[C@H]1CCO | inactive |
| Cc1ccc(S(=O)(=O)N(C)C[C@@H]2Oc3ccc(NS(=O)(=O)c4cccs4)cc3CC(=O)N([C@@H](C)CO)C[C@H]2C)cc1 | inactive |
| O=C(C[C@H]1C[C@@H]2c3cc(NC(=O)Nc4ccc(C(F)(F)F)cc4)ccc3O[C@@H]2[C@H](CO)O1)NCc1cc(F)ccc1F | inactive |
| C[C@H](CO)N1C[C@H](C)[C@H](CN(C)Cc2ccc(Oc3ccccc3)cc2)Oc2ccc(NC(=O)Nc3cccc4ccccc34)cc2C1=O | active |
| C[C@@H]1CN([C@@H](C)CO)C(=O)c2cc(NC(=O)Cc3cn(C)c4ccccc34)ccc2O[C@H]1CN(C)Cc1ccc(Cl)c(Cl)c1 | inactive |
| C[C@@H]1CCCCO[C@@H](CN(C)C(=O)Nc2cccc3ccccc23)[C@H](C)CN([C@H](C)CO)C(=O)c2cc(NC(=O)Nc3ccc(C(F)(F)F)cc3)ccc2O1 | inactive |

| SMILES | cytotoxicity call |
| --- | --- |
| COc1cccc(C#Cc2ccc([C@@H]3[C@H](CO)N4C(=O)CN(S(=O)(=O)c5ccccc5C)C[C@@H]34)cc2)c1 | inactive |
| O=C(O)[C@]1(O)C[C@@H](O)[C@@H](O)[C@H](O)C1 | inactive |
| C[C@H]1CCCCO[C@@H](CN(C)S(=O)(=O)c2cccs2)[C@@H](C)CN([C@@H](C)CO)C(=O)c2cc(NC(=O)C3CCCCC3)ccc2O1 | inactive |
| COc1ccc(S(=O)(=O)N(C)C[C@@H]2OCCCC[C@@H](C)Oc3ccc(NC(=O)c4ccccc4)cc3C(=O)N([C@H](C)CO)C[C@H]2C)cc1 | inactive |
| COc1ccc2c3c(n(c2c1)C)[C@@H](CO)N(C[C@]13CN(C1)C(=O)C)C(=O)CN1CCOCC1 | inactive |
| CC1(C)CC[C@]2(C(=O)O[C@@H]3O[C@H](CO[C@@H]4O[C@H](CO)[C@@H](O)[C@H](O)[C@H]4O)[C@@H](O)[C@H](O)[C@H]3O)CC[C@]3(C)C(=CC[C@H]4[C@@]5(C)CC[C@H](O[C@@H]6OC[C@H](O)[C@H](O)[C@H]6O)C(C)(C)[C@@H]5CC[C@]43C)[C@@H]2C1 | inactive |
| C[C@H]1CN([C@@H](C)CO)C(=O)Cc2cc(NC(=O)Nc3ccc(C(F)(F)F)cc3)ccc2O[C@H]1CN(C)Cc1ccccc1 | active |
| CCC(C)(C)c1ccc(CC(C)CN2CC(C)OC(C)C2)cc1.Cl (centres undefined) | inactive |
| C[C@@H]1CN([C@H](C)CO)C(=O)c2cc(NS(=O)(=O)c3ccccc3)ccc2O[C@@H](C)CCCCO[C@@H]1CN(C)Cc1ccc(Cl)c(Cl)c1 | active |
| C[C@@H]1CN([C@@H](C)CO)C(=O)CCCn2cc(nn2)CO[C@@H]1CN(C)Cc1ccc2c(c1)OCCN2C | inactive |
| CCCCC(=O)c1ccc(O)cc1 | inactive |
| C[C@@H]1CN([C@H](C)CO)C(=O)c2cc(NC(=O)Nc3ccc(C(F)(F)F)cc3)ccc2O[C@@H](C)CCCCO[C@H]1CN(C)Cc1ccc(Cl)c(Cl)c1 | inactive |
| C[C@H](CO)N1C[C@H](C)[C@@H](CN(C)Cc2ccc(Cl)c(Cl)c2)Oc2c(NC(=O)Nc3ccc(F)cc3)cccc2C1=O | active |
| C[C@@H]1CN([C@H](C)CO)C(=O)c2cc(NC(=O)Nc3ccc(C(F)(F)F)cc3)ccc2O[C@H]1CN(C)Cc1ccc(C(F)(F)F)cc1 | active |
| CC(C)NC(=O)Nc1ccc2c(c1)C(=O)N([C@H](C)CO)C[C@H](C)[C@@H](CN(C)S(=O)(=O)c1ccc(F)cc1)O2 | inactive |
| O=C(C[C@H]1CC[C@H]2[C@@H](COC[C@@H](O)CN2C(=O)Nc2cccc(F)c2)O1)NCc1ccccc1Cl | inactive |
| COc1ccccc1NC(=O)N(C)C[C@@H]1OCc2ccccc2-c2c(n(C)c3ccccc23)C(=O)N([C@@H](C)CO)C[C@H]1C | inactive |
| COc1cc2c(cc1OC)CN(C[C@H]1C[C@H](c3ccccc3)O[C@H](c3ccc(NC(=O)CCCCCCC(=O)NO)cc3)O1)CC2 | active |
| C[C@H]1CCCCO[C@H](CN(C)CC2CCCCC2)[C@@H](C)CN([C@@H](C)CO)C(=O)c2cc(NC(=O)Nc3cccc4ccccc34)ccc2O1 | active |
| C[C@@H]1CCCCO[C@H](CN(C)Cc2ccc(C(F)(F)F)cc2)[C@H](C)CN([C@@H](C)CO)C(=O)c2cc(NC(=O)Nc3ccc(C(F)(F)F)cc3)ccc2O1 | active |
| C[C@@H]1CN([C@@H](C)CO)C(=O)c2cccc(NC(=O)NC3CCCCC3)c2O[C@H]1CN(C)Cc1ccc(Cl)c(Cl)c1 | inactive |

Reference: the antibiotic and cytotoxicity screens of Wong et al. (2023)
